# Screening data as filed in PubChem.
# PrPC TRFRET: reduces human prion protein on the cell surface | P04156 | cell surface PrPC, TR-FRET read-out | inhibition, % at 13.8 µM | actives 0.43% (n = 370,000) | AID 720596; in the data active = inhibition above about 24%
# RecA intein inh: Mtb RecA intein splicing inhibition | P9WHJ3 | cell-free RecA intein splicing, fluorescence | inhibition, % (no concentration beside the values) | actives 0.75% (n = 290,000) | AID 2221; in the data active = inhibition above about 30%
# GDH-TPI counter-1: inhibits GDH-TPI coupling enzymes, artifact for Mtb FBA screen. GDH-TPI coupled enzyme counterscreen, NADH absorbance. inhibition, % at 4.8 µM. actives 1.2% (n = 360,000). AID 588335; in the data active = inhibition above about 30%
# BJeLR lethal: kills HRASV12-expressing BJeLR cells; BJeLR (HRASV12) viability, CellTiter-Glo ATP luminescence, 48 h; inhibition, % (concentration not given with the values); actives 0.17% (n = 300,000); AID 1554; in the data active = inhibition above about 50%
# FBA Mtb inh: Mtb fructose-bisphosphate aldolase inhibition. P9WQA3. purified M. tuberculosis FBA, fluorescence read-out. inhibition, % at 1 µM. actives 2.3% (n = 360,000). AID 588726
# Target sequence (P9WQA3 whole entry, looked up): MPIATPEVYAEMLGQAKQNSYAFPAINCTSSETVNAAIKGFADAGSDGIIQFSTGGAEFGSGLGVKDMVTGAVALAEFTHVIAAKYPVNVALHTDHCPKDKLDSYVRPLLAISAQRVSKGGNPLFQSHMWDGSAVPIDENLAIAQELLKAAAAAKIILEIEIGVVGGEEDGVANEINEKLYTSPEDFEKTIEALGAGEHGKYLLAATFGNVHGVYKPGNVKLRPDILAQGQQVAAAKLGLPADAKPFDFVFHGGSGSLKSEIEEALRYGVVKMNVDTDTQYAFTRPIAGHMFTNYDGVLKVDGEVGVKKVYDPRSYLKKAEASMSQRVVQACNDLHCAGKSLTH
# Mtb FBA confirm: confirmation of M. tuberculosis fructose-bisphosphate aldolase inhibitors. shares compounds with FBA Mtb inh. purified M. tuberculosis FBA, fluorescence read-out. inhibition, % at 1 µM. actives 78% (n = 5,600). AID 651616
# GDH-TPI counter-2: counter-screen for M. tuberculosis FBA inhibitors: GDH-TPI coupled enzyme inhibition. shares compounds with FBA Mtb inh. GDH-TPI coupled enzyme counterscreen, fluorescence. AID 652141. inhibition, % at 1 µM. actives 81% (n = 5,600); in the data active = inhibition above about 10%
# A number is an active result; n = inactive; x = not tested or not shown; + = active, no number. This is a sample that favours compounds with a hit; in the whole collection about 4.2% have one here. Cut-off read from the data, not from the text of the source, unless noted: active = inhibition above about 27%; inactive = the rest.
SMILES,PrPC TRFRET,RecA intein inh,GDH-TPI counter-1,BJeLR lethal,FBA Mtb inh,Mtb FBA confirm,GDH-TPI counter-2
Cc1ccc(-n2c(O)c(C=Nc3cc(C)on3)c3ccccc3c2=O)c(C)c1,n,n,n,n,47,+,+
Cc1cccc2c1-c1sc(C(=O)Nc3nccs3)cc1CO2,n,n,n,n,42.0,n,n
Cc1c(CCC(=O)O)c(=O)oc2cc(OCc3cccc(Cl)c3)ccc12,n,n,n,n,90.9,114.9,109.5
Nc1cccc2[nH]c(=O)c3ccccc3c12,n,x,n,x,60.7,198.9,157.5
CN1C/C(=C/c2ccccc2)N2C(=O)C[C@@H](c3ccccc3)N=C12,n,x,x,x,x,x,x
O=S(=O)(c1ccc(Br)cc1)c1cnc2ccccc2n1,n,n,n,n,n,x,x
COCCNc1nc(SC)nc2sc3c(c12)CCN(C)C3,n,n,n,n,80,196,177
CCN(CC)CCCNC(=O)c1cc2c(=O)n(CC)c3ccccc3c2s1,n,n,n,n,72,+,+
O=c1[nH]c(=O)c2cc3ccccc3nc2[nH]1,n,x,n,x,75,47,45
COc1ccc(-c2cc3cc(OC)c(OC)cc3cn2)cc1,n,x,n,x,89,45,33
Cc1nc(Nc2ccncc2)c2oc3ccccc3c2n1,n,n,33,n,35,161,136
CCCCCn1nnnc1C1(C)CCCCC(=O)N1Cc1ccco1 (stereo unspecified),n,x,x,x,x,x,x
Cc1ccc(-n2c(SCC(=O)Nc3ccc(Oc4ccccc4)cc3)nnc2-c2cccc(C)c2)cc1,n,x,x,x,x,x,x
CCn1c(=N)c(S(=O)(=O)c2ccc(C)cc2)cc2c(=O)n3ccccc3nc21,n,n,x,n,x,x,x
CCc1cc2cccc(C)c2nc1SCC(=O)Nc1cc(C)on1,n,n,n,n,n,x,x
NS(=O)(=O)c1ccc(NC(=O)CSc2nc3ccccc3c(=O)n2Cc2ccncc2)cc1,n,x,n,x,n,x,x
CSC1=N/C(=C/c2cccnc2)C(=O)N1Cc1ccc(Cl)cc1,n,n,n,n,n,x,x
O=S1(=O)N[C@@H](Cc2ccccc2)COc2cccc(NCCO)c21,n,x,x,x,x,x,x
CCCCN(C)CCNC(=O)c1cc2c(-c3cccc(OC)c3)nn(C)c2s1,n,n,n,n,42,47,27
CC(c1cccs1)N(Cc1ccco1)C(=S)Nc1ccc(F)c(Cl)c1 (stereo unspecified),n,n,n,n,38,+,144
CC(=O)c1sc(Nc2ccccc2)nc1C,n,x,x,x,n,x,x
O=c1ccc2ccccc2n1Cc1cccc(F)c1,n,n,n,n,n,x,x
CCOC(=O)NN1C(=O)c2ccccc2NC1c1ccc(OC)cc1OC (stereo unspecified),n,n,n,n,42,180,144
CN(CC(=O)Nc1ccc(Cl)c(S(=O)(=O)N(C)C)c1)Cc1ccccc1,n,n,n,n,53,+,+
COc1cccc(/C=N/NC(=S)Nc2cccc(C(=O)O)c2)c1,n,x,n,n,n,x,x
SMILES,PrPC TRFRET,RecA intein inh,GDH-TPI counter-1,BJeLR lethal,FBA Mtb inh,Mtb FBA confirm,GDH-TPI counter-2
Cc1cn(C2CCCCC2)c(=O)n(-c2ccccc2)c1=O,n,x,n,x,37,+,177
COCCCNC(=O)/C(C#N)=C/c1c(N2CCN(c3cccc(Cl)c3)CC2)nc2c(C)cccn2c1=O,n,n,n,n,54,146,120
C/C(=N\OC(=O)c1ccc(F)cc1)c1nccs1,n,n,n,n,n,x,x
N#Cc1nc(-c2ccccc2Cl)oc1N1CCOCC1,n,n,n,n,33,113,92
CC(=O)C12CCCCC1CC1[C@@H]3CC(C)C4=CC(=O)CC[C@]4(C)C3CC[C@@]12C (stereo partly specified),n,n,n,n,34.3,187.2,175.4
CN(C)[C@@H]1CCN(c2cccc3c2S(=O)(=O)N2CC[C@@H](C2)O3)C1,n,x,x,x,x,x,x
CCOC(=O)c1cc(-c2ccc([N+](=O)[O-])cc2)nc2c1c(=O)[nH]c(=O)n2Cc1ccccc1,n,n,n,n,n,x,x
OC1c2c(F)cccc2N=C2CCCCCN21 (stereo unspecified),n,x,n,x,48,141,138
CCCCN(CC)C(=O)c1cc2c(=O)n3cccc(C)c3nc2s1,n,n,n,n,70,+,167
